The source made the active and inactive calls.

For assay [1], the system named is PRMT1 (protein arginine N-methyltransferase 1). The assay can be described thus: small molecules binding arginine methyltransferase PRMT1 – biochemical, small-molecule microarray, 635 nm fluorescence, primary screen (AID 1088).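 Note: binding of Prmt1 protein to compounds spotted on small-molecule microarray slides.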 The settings on record: higher = more signal.
A short description of assay [2]: growth effects on S. cerevisiae YJM789 – YJM789 clinical isolate, OD600, 24 h, basal, primary screen (AID 1089).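 Note: growth of clinical yeast isolate S. cerevisiae YJM 789 seeded 1000 cells per well; test concentration not given here.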 The settings on record: higher = more signal, called active from +8 up or from −8 down.
The nature of assay [3]: S. pombe growth modifiers, basal conditions – strain 972, OD600, 24 h, no modulator, primary screen (AID 1090).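 Note: basal condition with compound alone and no growth modifier present; test concentration not given here.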 The settings on record: S. pombe 972 growth, higher = more signal, called active from +8 up or from −8 down.
Assay [4] is described as follows: budding yeast growth modifiers under rapamycin – strain BY4716, OD600, 96 h, primary screen (AID 1091). Note: test concentration not given here. Particulars: S. cerevisiae BY4716 + rapamycin, higher = more signal, called active from +8 up or from −8 down.
Assay [5] addresses Torsin-1A-interacting protein 2 (Homo sapiens) (UniProt Q8NFQ8). The assay can be described thus: small molecules binding lysate-expressed LULL1 – cell lysate, human LULL1 lysate, 635/667 nm fluorescence, primary screen (AID 1092).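 Note: probe is lysate of COS7 cells overexpressing human LULL1; score merges per-feature 667 nm fluorescence with signal-to-noise.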 Particulars: small-molecule microarray, hLULL1 lysate binding, 635 nm fluorescence; higher = more signal.
Assay [6] in a line: optical density change of DRC41 E. coli – strain DRC41, OD650, 24 h, E. coli filamentation project, primary screen (AID 1093).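 Note: MC1000 strain lacking acrAB efflux and sulA so SOS filamentation is blocked; test concentration not given here.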 The settings on record: E. coli DRC41 growth, higher = more signal, called active from +8 up or from −8 down.
The nature of assay [7]: probe aLefty2 binding to arrayed compounds – biochemical, biotinylated probe, 635/667 nm fluorescence, primary screen (AID 1094).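 Note: score merges spot fluorescence near 667 nm with spot signal-to-noise ratio.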 Particulars: small-molecule microarray, higher = more signal.
In assay [8] the test system is Noggin (protein binding on small-molecule microarray). The assay can be described thus: small molecules binding Noggin protein – biochemical, 635/667 nm fluorescence, primary screen (AID 1095).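 Note: score merges 667 nm feature fluorescence with signal to noise over triplicate slides.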 The settings on record: 635 nm fluorescence, higher = more signal.
The target of assay [9] is Neurogenic locus notch homolog protein 3 (Homo sapiens) (UniProt Q9UM47). The assay can be described thus: small molecules binding NOTCH3 protein – biochemical, 635/667 nm fluorescence, primary screen (AID 1096). Particulars: small-molecule microarray, 635 nm fluorescence, higher = more signal.
Assay [10] can be described thus: probe aEGFR binding to arrayed compounds – biochemical, biotinylated probe, 635/667 nm fluorescence, primary screen (AID 1097).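 Note: probe is a biotinylated anti-EGFR antibody binding compounds printed on slides; score combines fluorescence near 667 nm and signal to noise of each spot.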 The settings on record: small-molecule microarray, higher = more signal.
For assay [11], the system named is Plasmodium falciparum Sir2 (PF13_0152, Sir2A). Briefly: Plasmodium falciparum Sir2A binding compounds – biochemical, small-molecule microarray, 635 nm fluorescence, primary screen (AID 1098).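 Note: score merges spot fluorescence intensity with its signal-to-noise ratio.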 The settings on record: fluorescence 635 nm, higher = more signal.
Assay [12] is described as follows: probe aDKK1 binding to arrayed compounds – biochemical, biotinylated probe, 635/667 nm fluorescence, primary screen (AID 1099).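 Note: score merges 667nm spot fluorescence with signal to noise across triplicate slides; reference of the scale not given here.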 The settings on record: small-molecule microarray, higher = more signal.
Assay [13] in a line: probe aCHRDL2 binding to arrayed compounds – biochemical, biotinylated probe, 635/667 nm fluorescence, primary screen (AID 1100). Particulars: small-molecule microarray, higher = more signal.
Assay [14] can be described thus: change in splice reporter luminescence, either direction, cell-based, HEK293, spliceosome inhibition project, primary screen (AID 1101).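 Note: HEK293 cells carrying a splicing-competent luciferase reporter gene; test concentration not given here.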 The settings on record: HEK293 splicing luciferase reporter, 24 h, higher = more signal, called active from +8 up or from −8 down. For orientation: A reporter such as luciferase makes a cellular process visible.
The target of assay [15] is Fibroblast growth factor 10 (Homo sapiens) (UniProt O15520). The assay can be described thus: compounds binding fibroblast growth factor 10 – biochemical, small-molecule microarray, 635 nm fluorescence, primary screen (AID 1102). The settings on record: FGF10 binding, fluorescence 635 nm, higher = more signal.
For assay [16], the system named is glycogen synthase kinase-3 (GSK3A per assay name; protocol says GSK3B). The assay can be described thus: compounds binding glycogen synthase kinase-3 – biochemical, small-molecule microarray, 635 nm fluorescence, GSK3A, primary screen (AID 1103). Note: the record names both GSK3A and GSK3B. The settings on record: fluorescence 635 nm, higher = more signal.
Assay [17] concerns the target Epidermal growth factor receptor (Homo sapiens) (UniProt P00533). The assay can be described thus: compounds binding epidermal growth factor receptor – biochemical, small-molecule microarray, 635 nm fluorescence, primary screen (AID 1104).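 Note: score merges 667 nm emission intensity with spot signal to noise over triplicate slides.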 Particulars: EGFR binding, higher = more signal.
In assay [18] the target is Follistatin-related protein 3 (Homo sapiens) (UniProt O95633). Briefly: compounds binding follistatin-related protein 3 – biochemical, small-molecule microarray, 635 nm fluorescence, primary screen (AID 1105).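 Note: score merges emission near 667 nm and signal to noise per printed spot across three slides.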 Particulars: FSTL3 binding, higher = more signal.
In assay [19] the target is Dickkopf-related protein 1 (Homo sapiens) (UniProt O94907). Briefly: small molecules binding DKK1 protein – biochemical, small-molecule microarray, 635 nm fluorescence scan, primary screen (AID 1106).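 Note: score merges emission near 667 nm with signal to noise over three replicate slides.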 The settings on record: higher = more signal.
Assay [20] relates to Inhibin beta A chain (activin A). Briefly: small molecules binding activin A – biochemical, small-molecule microarray, 635 nm fluorescence scan, primary screen (AID 1107).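 Note: mouse activin A protein probed at 4.33 µg/mL on printed slides; score merges bound-protein fluorescence near 667 nm with spot signal-to-noise.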 The settings on record: INHBA, higher = more signal.

Sequence of Follistatin-related protein 3 (Homo sapiens) (O95633 whole entry, looked up): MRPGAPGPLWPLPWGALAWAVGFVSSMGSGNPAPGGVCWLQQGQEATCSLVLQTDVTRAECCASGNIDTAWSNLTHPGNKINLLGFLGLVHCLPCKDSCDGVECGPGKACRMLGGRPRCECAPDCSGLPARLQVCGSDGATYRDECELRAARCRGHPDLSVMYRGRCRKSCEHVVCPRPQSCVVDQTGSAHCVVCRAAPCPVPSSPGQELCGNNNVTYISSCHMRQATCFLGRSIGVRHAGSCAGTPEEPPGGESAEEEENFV
Sequence of Torsin-1A-interacting protein 2 (Homo sapiens) (Q8NFQ8 whole entry, looked up): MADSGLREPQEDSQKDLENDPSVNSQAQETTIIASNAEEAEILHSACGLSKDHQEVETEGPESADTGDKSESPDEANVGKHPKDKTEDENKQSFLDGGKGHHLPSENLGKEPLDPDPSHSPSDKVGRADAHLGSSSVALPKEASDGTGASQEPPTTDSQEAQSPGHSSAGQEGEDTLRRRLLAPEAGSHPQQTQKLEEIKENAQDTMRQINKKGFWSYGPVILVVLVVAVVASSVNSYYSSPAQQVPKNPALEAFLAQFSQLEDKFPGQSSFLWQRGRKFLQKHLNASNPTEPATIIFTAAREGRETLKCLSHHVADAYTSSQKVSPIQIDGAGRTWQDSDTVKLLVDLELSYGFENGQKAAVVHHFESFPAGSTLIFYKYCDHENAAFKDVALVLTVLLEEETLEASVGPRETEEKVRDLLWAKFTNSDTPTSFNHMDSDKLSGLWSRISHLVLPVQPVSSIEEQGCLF
Sequence of Dickkopf-related protein 1 (Homo sapiens) (O94907 whole entry, looked up): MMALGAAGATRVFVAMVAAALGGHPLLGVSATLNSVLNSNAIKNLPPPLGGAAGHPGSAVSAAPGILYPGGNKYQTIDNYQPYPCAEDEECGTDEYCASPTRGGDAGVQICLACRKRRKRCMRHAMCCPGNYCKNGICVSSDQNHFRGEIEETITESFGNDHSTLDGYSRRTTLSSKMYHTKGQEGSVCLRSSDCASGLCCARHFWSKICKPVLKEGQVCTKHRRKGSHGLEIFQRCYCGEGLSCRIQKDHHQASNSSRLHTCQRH
Sequence of Fibroblast growth factor 10 (Homo sapiens) (O15520 whole entry, looked up): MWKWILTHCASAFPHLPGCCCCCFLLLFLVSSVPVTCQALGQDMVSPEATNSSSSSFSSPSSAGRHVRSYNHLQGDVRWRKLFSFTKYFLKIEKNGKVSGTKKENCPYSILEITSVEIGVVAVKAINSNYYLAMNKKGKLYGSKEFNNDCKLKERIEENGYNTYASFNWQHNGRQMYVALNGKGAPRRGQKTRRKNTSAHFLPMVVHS
Sequence of Epidermal growth factor receptor (Homo sapiens) (P00533 whole entry, looked up): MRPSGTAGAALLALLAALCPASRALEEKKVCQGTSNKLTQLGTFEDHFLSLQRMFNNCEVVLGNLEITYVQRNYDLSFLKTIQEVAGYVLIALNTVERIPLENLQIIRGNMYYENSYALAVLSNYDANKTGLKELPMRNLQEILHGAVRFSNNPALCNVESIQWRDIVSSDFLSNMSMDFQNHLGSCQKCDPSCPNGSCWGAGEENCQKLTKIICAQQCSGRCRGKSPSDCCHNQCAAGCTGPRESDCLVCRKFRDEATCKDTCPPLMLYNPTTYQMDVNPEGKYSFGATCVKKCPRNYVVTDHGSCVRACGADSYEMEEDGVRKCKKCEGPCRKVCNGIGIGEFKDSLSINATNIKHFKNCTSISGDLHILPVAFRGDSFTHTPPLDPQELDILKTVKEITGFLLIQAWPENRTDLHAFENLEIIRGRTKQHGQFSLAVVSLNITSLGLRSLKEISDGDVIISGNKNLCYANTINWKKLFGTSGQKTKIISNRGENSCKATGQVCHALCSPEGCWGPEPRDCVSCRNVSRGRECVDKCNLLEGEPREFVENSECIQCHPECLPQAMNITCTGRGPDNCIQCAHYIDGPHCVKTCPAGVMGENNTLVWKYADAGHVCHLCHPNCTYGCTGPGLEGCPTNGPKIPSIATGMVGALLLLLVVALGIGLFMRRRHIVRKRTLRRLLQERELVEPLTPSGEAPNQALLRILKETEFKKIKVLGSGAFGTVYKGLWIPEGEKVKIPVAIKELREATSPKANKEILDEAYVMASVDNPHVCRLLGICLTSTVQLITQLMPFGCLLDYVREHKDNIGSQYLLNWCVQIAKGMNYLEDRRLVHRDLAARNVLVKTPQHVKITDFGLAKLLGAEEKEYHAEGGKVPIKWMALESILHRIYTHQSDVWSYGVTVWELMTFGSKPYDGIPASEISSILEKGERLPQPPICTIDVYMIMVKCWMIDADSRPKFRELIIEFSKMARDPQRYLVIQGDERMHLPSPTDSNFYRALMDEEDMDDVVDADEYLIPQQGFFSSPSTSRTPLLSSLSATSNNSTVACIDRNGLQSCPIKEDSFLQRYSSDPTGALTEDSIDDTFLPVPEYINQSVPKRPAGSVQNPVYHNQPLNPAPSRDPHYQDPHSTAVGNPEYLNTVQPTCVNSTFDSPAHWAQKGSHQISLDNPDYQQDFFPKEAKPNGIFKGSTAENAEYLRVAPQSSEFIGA
Sequence of Neurogenic locus notch homolog protein 3 (Homo sapiens) (Q9UM47 whole entry, looked up): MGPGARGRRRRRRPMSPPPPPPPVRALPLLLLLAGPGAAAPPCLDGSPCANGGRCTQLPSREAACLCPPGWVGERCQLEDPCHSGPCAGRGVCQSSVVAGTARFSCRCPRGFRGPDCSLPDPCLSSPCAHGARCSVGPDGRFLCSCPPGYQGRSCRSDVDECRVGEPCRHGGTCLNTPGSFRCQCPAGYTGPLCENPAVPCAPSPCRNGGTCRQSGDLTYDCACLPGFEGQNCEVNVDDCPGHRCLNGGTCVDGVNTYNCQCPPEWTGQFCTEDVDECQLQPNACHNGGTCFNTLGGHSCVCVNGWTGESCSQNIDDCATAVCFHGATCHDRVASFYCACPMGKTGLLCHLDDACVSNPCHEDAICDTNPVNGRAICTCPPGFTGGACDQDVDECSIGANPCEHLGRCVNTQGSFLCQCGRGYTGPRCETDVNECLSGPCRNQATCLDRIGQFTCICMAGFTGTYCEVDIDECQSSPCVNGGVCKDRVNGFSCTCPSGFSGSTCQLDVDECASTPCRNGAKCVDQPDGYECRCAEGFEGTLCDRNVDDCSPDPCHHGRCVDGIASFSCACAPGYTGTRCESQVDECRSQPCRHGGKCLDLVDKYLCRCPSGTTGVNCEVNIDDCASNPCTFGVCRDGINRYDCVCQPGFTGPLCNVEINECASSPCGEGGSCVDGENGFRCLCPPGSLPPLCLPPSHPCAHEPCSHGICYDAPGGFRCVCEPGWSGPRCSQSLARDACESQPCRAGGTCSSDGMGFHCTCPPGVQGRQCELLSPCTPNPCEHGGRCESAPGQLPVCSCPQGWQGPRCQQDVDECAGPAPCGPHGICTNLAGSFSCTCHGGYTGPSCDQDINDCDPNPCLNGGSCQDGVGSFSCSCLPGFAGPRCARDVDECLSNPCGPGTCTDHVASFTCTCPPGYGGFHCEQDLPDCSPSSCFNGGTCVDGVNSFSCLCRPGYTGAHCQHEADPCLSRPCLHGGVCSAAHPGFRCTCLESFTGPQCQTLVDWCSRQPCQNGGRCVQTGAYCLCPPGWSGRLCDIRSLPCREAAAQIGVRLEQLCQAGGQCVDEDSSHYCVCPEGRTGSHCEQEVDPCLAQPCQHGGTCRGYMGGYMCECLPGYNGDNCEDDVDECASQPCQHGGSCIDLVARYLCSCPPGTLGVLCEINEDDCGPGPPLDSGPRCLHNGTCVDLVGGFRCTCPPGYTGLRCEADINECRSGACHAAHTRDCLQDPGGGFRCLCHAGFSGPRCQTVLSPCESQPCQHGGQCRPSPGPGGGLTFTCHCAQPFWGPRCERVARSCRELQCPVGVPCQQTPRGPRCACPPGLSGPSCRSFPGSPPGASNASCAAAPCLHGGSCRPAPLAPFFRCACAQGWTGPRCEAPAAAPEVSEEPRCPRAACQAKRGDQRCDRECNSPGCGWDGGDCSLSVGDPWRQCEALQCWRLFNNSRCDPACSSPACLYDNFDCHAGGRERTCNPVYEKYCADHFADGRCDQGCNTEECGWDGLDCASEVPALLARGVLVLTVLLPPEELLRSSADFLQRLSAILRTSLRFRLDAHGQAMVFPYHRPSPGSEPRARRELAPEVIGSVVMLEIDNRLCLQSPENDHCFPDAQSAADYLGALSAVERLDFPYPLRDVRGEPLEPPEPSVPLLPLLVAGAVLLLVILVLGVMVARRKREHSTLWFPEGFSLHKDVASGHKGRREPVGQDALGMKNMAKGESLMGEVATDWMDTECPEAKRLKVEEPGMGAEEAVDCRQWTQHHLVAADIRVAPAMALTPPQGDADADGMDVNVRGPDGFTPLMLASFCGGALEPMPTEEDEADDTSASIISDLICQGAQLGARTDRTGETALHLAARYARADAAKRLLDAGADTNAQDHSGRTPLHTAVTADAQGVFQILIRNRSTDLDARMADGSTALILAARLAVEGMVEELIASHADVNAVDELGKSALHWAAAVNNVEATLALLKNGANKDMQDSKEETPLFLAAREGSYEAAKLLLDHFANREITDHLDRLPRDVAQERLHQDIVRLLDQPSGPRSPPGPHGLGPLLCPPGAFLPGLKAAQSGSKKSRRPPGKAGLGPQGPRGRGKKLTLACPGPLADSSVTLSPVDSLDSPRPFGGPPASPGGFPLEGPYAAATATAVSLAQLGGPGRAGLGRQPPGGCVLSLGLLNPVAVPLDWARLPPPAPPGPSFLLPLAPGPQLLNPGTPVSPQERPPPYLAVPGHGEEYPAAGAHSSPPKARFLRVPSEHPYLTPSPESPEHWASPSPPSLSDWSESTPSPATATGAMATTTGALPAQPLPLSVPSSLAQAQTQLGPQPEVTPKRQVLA

As for `CON=C(C)CCC(=O)OC[C@H]1O[C@H](c2ccccc2)C=C[C@@H]1Oc1ccc(OC)cc1`, the composite z-score was 0.0846 in [1]; -0.225 in assay [5]; -0.176 in assay [7]; 0.411 in [8]; -0.0061 in assay [9]; -0.0783 in assay [10]. Further, the composite z-score in assay [11] is 0.712; in [12], -0.174; in [13], -0.15; in assay [15] it was 0.142; in assay [16], -0.496; in [17], 0.213. Besides, the composite z-score stood at 0.189 in assay [18], 0.474 in [19] and 0.854 in assay [20]. Also, the z-score in assay [2] is 1.34 (inactive); in assay [3] it was -0.241 (inactive); in [4], 1.4 (inactive); in assay [6], 0.403 (inactive); in [14], 0.115 (inactive).
Regarding `COC(=O)CC=C[C@@H](C)[C@@H]1C=C[C@H](O)[C@@H](CO)O1`, the composite z-score in [1] was -0.266; in assay [5] it was 0.296; in assay [7] it was -0.177; in assay [8], 0.381; in [9], 0.601; in [10] it was -0.338. In addition, the composite z-score in assay [11] was 0.146; in [12], -0.0367; in [13], -0.48; in assay [15] it was 0.666; in assay [16], 0.753; in assay [17], 0.369. Also, the results for the composite z-score in assay [18], in [19] and in assay [20] were 0.559, 1.15 and 0.165, respectively. For the same molecule, the z-score in assay [2] was 0.773 (inactive); in assay [3] it was 1.08 (inactive); in assay [4], 0.531 (inactive); in assay [6], 0.426 (inactive); in assay [14], -0.593 (inactive).
In the case of `CCN1C(=O)[C@@H]2[C@H]3C(=CC[C@@H]2C1=O)C1(OCCCO1)[C@H]1O[C@H]1[C@H]3O`, the composite z-score was 1.44 in assay [1]; 0.899 in assay [5]; -0.16 in assay [7]; 0.643 in assay [8]; 1.07 in assay [9]; 0.0043 in assay [10]. In addition, the composite z-score in [11] is 0.416; in assay [12], 0.195; in assay [13] it was -0.0468; in assay [15] it was 1.39; in assay [16], 1.34; in assay [17], 0.286. The results for the composite z-score in [18], in [19] and in assay [20] were 1.22, 0.739 and -0.0212, respectively. Also, the z-score was 1.17 (inactive) in assay [2]; -6.63 (inactive) in assay [3]; 1.66 (inactive) in assay [4]; -0.0556 (inactive) in assay [6]; -9.75 (active) in [14].
Consider `CC(C)=NO[C@H](C)c1cn([C@H](CO)Cc2ccccc2)nn1`, for which the composite z-score in assay [1] is 0.325; in assay [5] it was 1.09; in [7], -0.166; in [8], -0.0003; in [9], 0.104; in assay [10] it was -0.0406. The composite z-score in assay [11] was 0.618; in assay [12], -0.309; in [13], -0.113; in assay [15] it was 0.443; in assay [16], -0.122; in [17] it was 0.17. Moreover, the composite z-score in assay [18] was -0.275; in assay [19], 0.291; in [20], 0.576. For the same molecule, the z-score was -0.43 (inactive) in assay [2]; -0.594 (inactive) in assay [3]; 0.245 (inactive) in [4]; 0.208 (inactive) in [6]; 1 (inactive) in assay [14].
For `COC(=O)[C@H](C)NC(=O)CCC1CC(OC(=O)NCc2ccc3c(c2)OCO3)CC2(CCCC(COC(=O)NCCc3ccccc3OC)O2)O1` (stereo not given in full), the composite z-score in assay [1] was 0.472; in assay [5], 1.89; in assay [7], -0.166; in [8], 0.181; in assay [9], 0.0607; in [10], -0.0798. In addition, the composite z-score was 0.417 in [11]; -0.037 in assay [12]; -0.24 in assay [13]; 0.0774 in assay [15]; 0.0268 in [16]; -0.102 in assay [17]. Further, the composite z-score in assay [18] is -0.108; in [19], -0.253; in assay [20] it was -0.28. Also, the z-score in assay [2] is -1.21 (inactive); in assay [3] it was 0.124 (inactive); in assay [4], -0.167 (inactive); in assay [6], 0.872 (inactive); in [14] it was -0.293 (inactive).

The values above are taken from PubChem BioAssay.
